Article PMC7819943, “Rice protein-binding microarrays: a tool to detect cis-acting elements near promoter regions in rice”
In all, about 35,000 sequences were measured (“fluorescence intensity (a.u.)”: median about 10,000, highest 2% from about 52,000 on). Only a selection was taken, and the highest values are over-represented in it overall.

Target: T1, OsWOX13 (Oryza sativa, UniProt Q5QMM3 1-267)
T1 sequence: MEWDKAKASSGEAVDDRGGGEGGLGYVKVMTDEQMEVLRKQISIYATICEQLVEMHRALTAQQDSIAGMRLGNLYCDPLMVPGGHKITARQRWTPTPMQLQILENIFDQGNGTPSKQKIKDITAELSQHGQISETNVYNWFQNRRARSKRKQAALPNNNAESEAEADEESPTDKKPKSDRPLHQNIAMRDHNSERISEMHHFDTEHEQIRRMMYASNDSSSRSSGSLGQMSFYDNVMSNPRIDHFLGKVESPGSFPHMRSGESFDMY
Assay: protein-binding microarray (RPBM); PBS, 2% BSA, 51.3 ng/ul salmon testes DNA, 50 uM zinc acetate, 200 nM TF, 25 C, 1 h; high values mean tight binding
Conditions: protein: recombinant; tags: N-terminal polyhistidine and DsRed monomer fusion (pET32a); label: CyDye5-dUTP incorporated in the synthesized complementary strand; 3' TTTTT single-stranded linker to array surface; dsDNA, one strand shown
In short: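 Polyhistidine-tagged DsRed fusions of transcription factors, joined at the N-terminus, were expressed in E. coli BL21-CodonPlus and isolated on Ni–NTA. They were incubated at 200 nM for 1 h at 25 °C on a custom Agilent array, double-stranded and BSA-blocked, in PBS with 2% BSA, salmon testes DNA and 50 µM zinc acetate. The binding signal is per-feature fluorescence intensity (arbitrary units) read on an Axon 4000B scanner after washing.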

Sequence	binding signal
CGATCAATCTCTCTTTATTTATTTGCAGATCGATCAACCTCGGAGTCACCTAGTGCAG	5760 fluorescence intensity (a.u.)
AATGCTTGATTGCACTTCGCTGTTCAGTTCATCATGCCTACGGAGTCACCTAGTGCAG	27400 fluorescence intensity (a.u.)
TAAGTAATTGATTGGTAGCCAGCTTCTAACTTCTAGCTTACGGAGTCACCTAGTGCAG	63600 fluorescence intensity (a.u.)
ACCCTAATTCTCCTAATCTCTTAGGAAATATGGAAGAAGCCGGAGTCACCTAGTGCAG	3170 fluorescence intensity (a.u.)
CTAATTAATTTGTTCCCTTAATTGGCACTTTGAATCTAAGCGGAGTCACCTAGTGCAG	58300 fluorescence intensity (a.u.)
TGGTGATAATGTCATTCTGTTATTACAGAGGTCAACGTGTCGGAGTCACCTAGTGCAG	3410 fluorescence intensity (a.u.)
GGCGTTAATCACGTGATGGGCATGGATAGTGATTTAGATTCGGAGTCACCTAGTGCAG	13900 fluorescence intensity (a.u.)
CCAATCACATTCACTTTTACAGTTTAGCCCCACCCTCTCCCGGAGTCACCTAGTGCAG	4980 fluorescence intensity (a.u.)
TGAATATGTCCCAAATTAATTGTCACAATGGAGTACTAATCGGAGTCACCTAGTGCAG	3200 fluorescence intensity (a.u.)
GTTGATTGGGTAAATCATATGATCGTAATGTATTGTGAATCGGAGTCACCTAGTGCAG	64600 fluorescence intensity (a.u.)
AGAGATCGAGATTGACACACAACGTGGTTCACGCGTGCGCCGGAGTCACCTAGTGCAG	23100 fluorescence intensity (a.u.)
TCGTCAGGTTAATCAAGGGAGGATTGAACGAGATTTCGTGCGGAGTCACCTAGTGCAG	5920 fluorescence intensity (a.u.)
CCTTGATGATTGAACCAGTCAGCCCCAACATCTCTATAAACGGAGTCACCTAGTGCAG	25800 fluorescence intensity (a.u.)
GCAGCTGACAGATGGAGGGATGTTCAGGATGTCCGGAGAACGGAGTCACCTAGTGCAG	3250 fluorescence intensity (a.u.)
TGCTTAATTAATTATGTGCTAATGAGGTCTTTCATTTTACCGGAGTCACCTAGTGCAG	56100 fluorescence intensity (a.u.)
TTGGTTGGTTGGTTGATTGCTCGCGCCCCGCGCGGTTGCGCGGAGTCACCTAGTGCAG	6680 fluorescence intensity (a.u.)
AGGAATATATATAATTTACAAATAACTAAAATTTGATATTCGGAGTCACCTAGTGCAG	4110 fluorescence intensity (a.u.)
TGATTAAATATAACTAAACTGTCAACGACATAATGCATTACGGAGTCACCTAGTGCAG	3470 fluorescence intensity (a.u.)
TATTCTGATTGGAACTTATGAGTCTTGAATTCTTGATTCTCGGAGTCACCTAGTGCAG	39000 fluorescence intensity (a.u.)
TCTGTTGATGAATGGATTGATTGATGGATGGATGGATGGTCGGAGTCACCTAGTGCAG	64100 fluorescence intensity (a.u.)

Sequence	binding signal
TTAAAATTATGTTTGAAAATTTAAATTTTAGACGCGGCTTCGGAGTCACCTAGTGCAG	14900 fluorescence intensity (a.u.)
GTGCTGTGATTGGCCGCGCGGGATTTCCTGGGCGGGCGGGCGGAGTCACCTAGTGCAG	22600 fluorescence intensity (a.u.)
CCCACAATTAATTGGGCCTAATGGATCGGTGCCCTTGTGGCGGAGTCACCTAGTGCAG	53600 fluorescence intensity (a.u.)
ATGGAATCAGTAATTAACTAGAAATAAATTAATACTCCTACGGAGTCACCTAGTGCAG	9880 fluorescence intensity (a.u.)
AAAGAGAACACATAATTGATTTGGAGCACCCAAATAATTTCGGAGTCACCTAGTGCAG	15200 fluorescence intensity (a.u.)
CTCTGATAGATTGCGACCTTCTTGTTGTTTAACAACGTTACGGAGTCACCTAGTGCAG	54000 fluorescence intensity (a.u.)
AGCTAATTAAGCTAGTGAGAGCTAGTGGAGGTACATGGCTCGGAGTCACCTAGTGCAG	11600 fluorescence intensity (a.u.)
ATTTTGTGGTAATCTATACAAATTACTATATCCCCAATTGCGGAGTCACCTAGTGCAG	4670 fluorescence intensity (a.u.)
GTTCGTTCGTTCGTTGATTGATTGTGTTGAATTAATTGAGCGGAGTCACCTAGTGCAG	27600 fluorescence intensity (a.u.)
TGCTAGTTAATATAATCTACTAATTAAAATAGTCGATTGACGGAGTCACCTAGTGCAG	6000 fluorescence intensity (a.u.)
CATAAATCATTTCTTTTGTTTTCAAACTAAGCATATTTGACGGAGTCACCTAGTGCAG	4540 fluorescence intensity (a.u.)
AGAGACAGCGAATCAATTAGCCAATGCTAATAATTTATAACGGAGTCACCTAGTGCAG	8160 fluorescence intensity (a.u.)
ATTAATTAACAATAATAAGTGATTAATAATTAATTAATCGCGGAGTCACCTAGTGCAG	44200 fluorescence intensity (a.u.)
ATGATTTTCATCCGTTAGATTTGATGAATAAAGTATGAAGCGGAGTCACCTAGTGCAG	11100 fluorescence intensity (a.u.)
TATAATTGATCTTTGTAGTTATTTTGTTGCATACATAAGACGGAGTCACCTAGTGCAG	29100 fluorescence intensity (a.u.)
TGTTGTTAGATGATAAAACATGATTAATATTTTATGCGTGCGGAGTCACCTAGTGCAG	3610 fluorescence intensity (a.u.)
ACCAATCACAACCATTCTTCTTCACTTACTTTCTCTTTTCCGGAGTCACCTAGTGCAG	6630 fluorescence intensity (a.u.)
TGATTGATTGCTTGATTGGGAGTGTCCTTTGGGCGAGCTGCGGAGTCACCTAGTGCAG	64900 fluorescence intensity (a.u.)
CATCGAACATCATGAATTTGATTGGCTTCTACTTTCACGACGGAGTCACCTAGTGCAG	17100 fluorescence intensity (a.u.)
ATGTTGATTGTCTAAAATCACAGATTTAGCACATTATCGACGGAGTCACCTAGTGCAG	29800 fluorescence intensity (a.u.)

Sequence	binding signal
TGAAATGTAATTGTGATTTTATCTTGAAATGATCCGATGGCGGAGTCACCTAGTGCAG	31400 fluorescence intensity (a.u.)
TGCTAATGGACTTATTACTTTTGCTTGCTTTAATTTTGCCCGGAGTCACCTAGTGCAG	14600 fluorescence intensity (a.u.)
GCTAATTGCAATTTTGGCCGTCCATAAAGAGCTTGCGGCCCGGAGTCACCTAGTGCAG	52900 fluorescence intensity (a.u.)
TTGAGATGATTTACTATTAATTTAGTCTATTGTTGAGATGCGGAGTCACCTAGTGCAG	35700 fluorescence intensity (a.u.)
GTGTCGCCAGTGATTGCAGTTTCAGTTCGAAATTTCTCTACGGAGTCACCTAGTGCAG	9490 fluorescence intensity (a.u.)
TGTGGCTAAATTTATCAATTGAATGGGCTAGAGGCACGCTCGGAGTCACCTAGTGCAG	17400 fluorescence intensity (a.u.)
ATAATTATTTAAATTATATGCATACACCTAGGTGCCATGGCGGAGTCACCTAGTGCAG	38800 fluorescence intensity (a.u.)
CCATAATTTTGCAAAGACATCAAACCAAATAAAACCAATGCGGAGTCACCTAGTGCAG	6680 fluorescence intensity (a.u.)
AACATGGAGAATATGCTAATTAGTAAAACATGTTGAAGTGCGGAGTCACCTAGTGCAG	3290 fluorescence intensity (a.u.)
TCTAATTATTTGATATTAGTTATTTTCCTTAACATTCGTGCGGAGTCACCTAGTGCAG	49900 fluorescence intensity (a.u.)
TATGAATGCATTATGATTACTATTTGCTAATCATAAGTGGCGGAGTCACCTAGTGCAG	11000 fluorescence intensity (a.u.)
AATCAATTATAACCATTTTCTATTTAATTACCTCACGCACCGGAGTCACCTAGTGCAG	25700 fluorescence intensity (a.u.)
CTTTGTCTTTGTTTCTTGTTGATTGCAGGATCAAATCAACCGGAGTCACCTAGTGCAG	5330 fluorescence intensity (a.u.)
TGTAATTATAATTTATTTTGTGATGAGTTGTTTTATCACTCGGAGTCACCTAGTGCAG	55800 fluorescence intensity (a.u.)
AGGTGTACATGATTGTTTGCTTCCTTGCTGCAGCTCGGCGCGGAGTCACCTAGTGCAG	14100 fluorescence intensity (a.u.)
CAGAATTGAGAGTTCACATATCCTCAGTGGTCAGAGTTCACGGAGTCACCTAGTGCAG	6100 fluorescence intensity (a.u.)
CATAAATTAATTTGTTCACGTCACATTATATACAGTTGTACGGAGTCACCTAGTGCAG	55000 fluorescence intensity (a.u.)
TTGATTGATGTCATTTAAATTATCATTGGTCTTGGTGTATCGGAGTCACCTAGTGCAG	41100 fluorescence intensity (a.u.)
CCAAACAATTTCAGTTTCATCTAAATTGGAGTGGAGCTGGCGGAGTCACCTAGTGCAG	11400 fluorescence intensity (a.u.)
